Laboratory results published in the supplement of paper PMC8975748.
Where a name gives a salt, the structure may show the parent alone. ± gives the standard deviation of the averaged measurements.

Columns and labels:
[1] = test system: Saccharomyces cerevisiae BY4741 SeMeCo community; test: mean cell size (pixel area) (pixels); higher = larger cells; settings: 10 µM; 24 h; SM minimal medium
How it was run: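 Harmony analysis of automated confocal images of paraformaldehyde-fixed yeast gave the mean cell pixel area per well. The yeast was a Saccharomyces cerevisiae BY4741 community carrying four plasmids, each with a fluorescent marker and each complementing one auxotrophy, incubated for 24 h in SM medium containing drug at a final 10 µM in 384-well plates. Results are averaged over 3 replicates. Same SeMeCo high-content imaging drug screen: Selleck FDA-approved drugs at 10 µM, 24 h in SM medium, 384-well plates, 3 replicates.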

[2] = test system: Saccharomyces cerevisiae BY4741 SeMeCo community; test: z-score of subpopulation abundance vs DMSO median, subpopulation auxotrophic for M; higher = larger share of this subpopulation than in DMSO controls; settings: 10 µM; 24 h; SM minimal medium; subpopulation (auxotrophy): M
How it was run: (§1)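 A Saccharomyces cerevisiae BY4741 community carried four plasmids, each restoring one auxotrophy and encoding a distinct fluorescent protein. It was pre-grown overnight to OD600 1.0, diluted to 0.3, and 70 µl was added to 384-well plates acoustically predosed with library drugs (10 µM final), then grown 24 h in minimal SM medium. Cells were paraformaldehyde-fixed and imaged by automated confocal microscopy, with single-auxotroph fluorescent strains setting thresholds and autofluorescence correction. Each subpopulation's abundance was scored as a z-score against the vehicle-well median.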

[3] = test system: Saccharomyces cerevisiae BY4741 SeMeCo community; test: z-score of subpopulation abundance vs DMSO median, subpopulation auxotrophic for L; higher = larger share of this subpopulation than in DMSO controls; settings: 10 µM; 24 h; SM minimal medium; subpopulation (auxotrophy): L
How it was run: as §1

[4] = test system: Saccharomyces cerevisiae BY4741 SeMeCo community; test: z-score of subpopulation abundance vs DMSO median, subpopulation auxotrophic for U; higher = larger share of this subpopulation than in DMSO controls; settings: 10 µM; 24 h; SM minimal medium; subpopulation (auxotrophy): U
How it was run: as §1

[5] = test system: Saccharomyces cerevisiae BY4741 SeMeCo community; test: z-score of subpopulation abundance vs DMSO median, subpopulation auxotrophic for LU; higher = larger share of this subpopulation than in DMSO controls; settings: 10 µM; 24 h; SM minimal medium; subpopulation (auxotrophy): LU
How it was run: as §1

[6] = test system: Saccharomyces cerevisiae BY4741 SeMeCo community; test: z-score of subpopulation abundance vs DMSO median, subpopulation auxotrophic for LM; higher = larger share of this subpopulation than in DMSO controls; settings: 10 µM; 24 h; SM minimal medium; subpopulation (auxotrophy): LM
How it was run: as §1

[7] = test system: Saccharomyces cerevisiae BY4741 SeMeCo community; test: z-score of subpopulation abundance vs DMSO median, subpopulation auxotrophic for HM; higher = larger share of this subpopulation than in DMSO controls; settings: 10 µM; 24 h; SM minimal medium; subpopulation (auxotrophy): HM
How it was run: as §1

[8] = test system: Saccharomyces cerevisiae BY4741 SeMeCo community; test: z-score of subpopulation abundance vs DMSO median, subpopulation auxotrophic for HU; higher = larger share of this subpopulation than in DMSO controls; settings: 10 µM; 24 h; SM minimal medium; subpopulation (auxotrophy): HU
How it was run: as §1

[9] = test system: Saccharomyces cerevisiae BY4741 SeMeCo community; test: z-score of subpopulation abundance vs DMSO median, subpopulation auxotrophic for UM; higher = larger share of this subpopulation than in DMSO controls; settings: 10 µM; 24 h; SM minimal medium; subpopulation (auxotrophy): UM
How it was run: as §1

[10] = test system: Saccharomyces cerevisiae BY4741 SeMeCo community; test: z-score of subpopulation abundance vs DMSO median, subpopulation auxotrophic for HL; higher = larger share of this subpopulation than in DMSO controls; settings: 10 µM; 24 h; SM minimal medium; subpopulation (auxotrophy): HL
How it was run: as §1

[11] = test system: Saccharomyces cerevisiae BY4741 SeMeCo community; test: z-score of subpopulation abundance vs DMSO median, subpopulation auxotrophic for HLU; higher = larger share of this subpopulation than in DMSO controls; settings: 10 µM; 24 h; SM minimal medium; subpopulation (auxotrophy): HLU
How it was run: as §1

[12] = test system: Saccharomyces cerevisiae BY4741 SeMeCo community; test: z-score of subpopulation abundance vs DMSO median, subpopulation auxotrophic for HLM; higher = larger share of this subpopulation than in DMSO controls; settings: 10 µM; 24 h; SM minimal medium; subpopulation (auxotrophy): HLM
How it was run: as §1

[13] = test system: Saccharomyces cerevisiae BY4741 SeMeCo community; test: z-score of subpopulation abundance vs DMSO median, subpopulation auxotrophic for LUM; higher = larger share of this subpopulation than in DMSO controls; settings: 10 µM; 24 h; SM minimal medium; subpopulation (auxotrophy): LUM
How it was run: as §1

[14] = test system: Saccharomyces cerevisiae BY4741 SeMeCo community; test: z-score of subpopulation abundance vs DMSO median, subpopulation auxotrophic for HLUM; higher = larger share of this subpopulation than in DMSO controls; settings: 10 µM; 24 h; SM minimal medium; subpopulation (auxotrophy): HLUM
How it was run: as §1

[15] = test system: Saccharomyces cerevisiae BY4741 SeMeCo community; test: z-score of prototroph abundance vs DMSO median; higher = larger share of this subpopulation than in DMSO controls; settings: 10 µM; 24 h; SM minimal medium; subpopulation (auxotrophy): Prototroph
How it was run: as §1

[16] = test system: Saccharomyces cerevisiae BY4741 SeMeCo community; test: z-score of subpopulation abundance vs DMSO median, subpopulation auxotrophic for H; higher = larger share of this subpopulation than in DMSO controls; settings: 10 µM; 24 h; SM minimal medium; subpopulation (auxotrophy): H
How it was run: as §1

[17] = test system: Saccharomyces cerevisiae BY4741 SeMeCo community; test: z-score of subpopulation abundance vs DMSO median, subpopulation auxotrophic for HUM; higher = larger share of this subpopulation than in DMSO controls; settings: 10 µM; 24 h; SM minimal medium; subpopulation (auxotrophy): HUM
How it was run: as §1

Row | Compound | mean cell size [1] | z-score of subpopulation abundance [2] | z-score of subpopulation abundance [3] | z-score of subpopulation abundance [4] | z-score of subpopulation abundance [5] | z-score of subpopulation abundance [6] | z-score of subpopulation abundance [7] | z-score of subpopulation abundance [8] | z-score of subpopulation abundance [9] | z-score of subpopulation abundance [10] | z-score of subpopulation abundance [11] | z-score of subpopulation abundance [12] | z-score of subpopulation abundance [13] | z-score of subpopulation abundance [14] | z-score of prototroph abundance [15] | z-score of subpopulation abundance [16] | z-score of subpopulation abundance [17]
1 | COC(=O)C1=C(C)NC(C)=C(C(=O)OCCN(C)Cc2ccccc2)C1c1cccc([N+](=O)[O-])c1 (stereo not given) [Nicardipine HCl] | 12.4 ± 0.28 | 1.01 | 0.97 | -0.42 | 0.72 | 1.01 | 0.65 | 0 | 0.26 | -0.11 | 0.11 | -0.22 | -0.01 | -0.44 |  |  | 
2 | O=C1CN(/N=C/c2ccc([N+](=O)[O-])o2)C(=O)N1 [Nitrofurantoin] |  | 0.84 | -0.13 | -0.25 | -0.11 | -0.69 | -0.67 |  | 0.27 | 0.1 | -0.69 | -0.2 | -0.21 |  | 0.19 | -0.05 | -0.82
3 | CCC1(C)CC(=O)NC1=O (stereo not given) [Ethosuximide] | 12.6 ± 0.19 | -0.27 | 0.6 | 0.64 | 0.79 | -0.21 | -0.5 | -0.46 | -0.4 | 0.36 | -0.1 | 0.8 | 1.11 | 0.48 | -0.06 | -0.94 | 
4 | N=C(N)NC(=O)c1nc(Cl)c(N)nc1N [Amiloride HCl] |  | 1.46 | 1.94 | -1.58 | -0.38 | 3.94 |  | -2.41 | -1.89 | 1.51 | -0.5 | 3.24 |  | 0.53 |  | 0.83 | -1.69
5 | CCCCCOc1ccc(-c2cc(-c3ccc(C(=O)N[C@H]4C[C@@H](O)[C@@H](O)NC(=O)[C@@H]5[C@@H](O)[C@@H](C)CN5C(=O)[C@H]([C@H](O)CC(N)=O)NC(=O)[C@H]([C@H](O)[C@@H](O)c5ccc(O)c(OS(=O)(=O)O)c5)NC(=O)[C@@H]5C[C@@H](O)CN5C(=O)[C@H]([C@@H](C)O)NC4=O)cc3)no2)cc1 [Micafungin Sodium] | 12.4 ± 0.26 | -8.01 | 5.22 | -1.73 | 1.46 | 0.72 | 1.38 | 13.2 | 1.81 | 42.5 | 12 | 61.8 | 4.1 | 86.5 | -14.6 |  | 
6 | CC[C@H]1OC(=O)[C@H](C)[C@@H](O[C@H]2C[C@@](C)(OC)[C@@H](O)[C@H](C)O2)[C@H](C)[C@@H](O[C@@H]2O[C@H](C)C[C@H](N(C)C)[C@H]2O)[C@](C)(O)C[C@@H](C)C(=O)[C@H](C)[C@@H](O)[C@]1(C)O [Erythromycin] |  | 0.24 | 1.96 | -1.28 | 0.03 | 1.38 | 0.91 | -0.18 | -0.8 | 2.42 | 1 | 0.66 |  |  | -0.5 | 1 | -0.16
7 | CC1=C[C@H]2C(=O)O[C@H]3C[C@@H](C/C=C(\C)C[C@@H](C)/C=C/C=C4\CO[C@H](/C1=N\O)[C@@]42O)O[C@@]1(CC[C@H](C)[C@@H](C)O1)C3.CC[C@H]1O[C@]2(CC[C@@H]1C)C[C@@H]1C[C@@H](C/C=C(\C)C[C@@H](C)/C=C/C=C3\CO[C@@H]4/C(=N\O)C(C)=C[C@@H](C(=O)O1)[C@]34O)O2 [Milbemycin Oxime] | 12.36 ± 0.099 | -1.4 | 0.14 | -0.74 | -0.7 | -0.44 | 0.15 | 0.42 | -1.12 | 1.42 | -0.11 | -0.22 | -0.87 | -0.41 | 0.31 |  | 
8 | CN[C@@H]1[C@@H](O)[C@@H](O[C@@H]2[C@@H](O)[C@H](O[C@H]3OC(CN)=CC[C@H]3N)[C@@H](N)C[C@H]2N)OC[C@]1(C)O [Sisomicin sulfate] | 12.12 ± 0.053 | 1.6 | 1.01 | 0.55 | 0.28 | 1.22 | 0.61 | 0.07 | 0.74 | 0.51 | 0.06 | 0.84 | 1.13 | 2.37 |  | -0.72 | 
9 | CCN(CC)CCOc1ccc(C(=C(Cl)c2ccccc2)c2ccccc2)cc1 [Clomifene citrate] | 12.1 ± 0.14 | 0.99 | 0.3 | 0.29 | 1.04 | 1.33 | 1.75 | 1.86 | 0.9 | 1.64 | 2.19 | 1.37 | 1.75 | 0.41 | -1.75 | 0.53 | 
10 | COc1cc2c(cc1OC)-c1cc3ccc(OC)c(OC)c3c[n+]1CC2 [Palmatine] | 12.41 ± 0.069 | -0.17 | 2.2 | -0.98 | -0.2 | 1.94 | 1.01 | -1.11 | -0.01 | 1.04 | 1.86 | 0.37 | 1.08 | 1.87 | -0.25 | -0.08 | 
11 | O=C([O-])CC(O)(CC(=O)[O-])C(=O)[O-].O=C([O-])CC(O)(CC(=O)[O-])C(=O)[O-].[Bi+3].[K+].[K+].[K+].[K+].[K+] [Bismuth Subcitrate Potassium] |  | -3.84 | 2.37 | -0.49 | 1.34 | -1.07 | -1.66 | 2.94 |  | 4.34 | 3 | 1.76 | 0.14 |  | 0.38 | 3.24 | -1.79
12 | Nc1c2c(nc3ccccc13)CCCC2 [Tacrine hydrochloride hydrate] |  | 0.5 | -0.15 | 0 | 0.3 |  | -0.01 | -0.42 | 0.92 | -0.15 | 0.33 | 0.56 |  | 0.45 | -0.22 | -0.99 | 0.1
13 | CNCCCN1c2ccccc2CCc2ccccc21 [Desipramine Hydrochloride] |  | 1.14 | 0.26 | -0.08 | -0.28 |  | 0.82 |  | -0.43 | 0.02 | -0.62 | -0.1 |  | -0.78 | -0.16 | 0.31 | 0.16
14 | C[N+](C)(C)CCOC(=O)CCC(=O)OCC[N+](C)(C)C [Succinylcholine Chloride Dihydrate] | 12 ± 0.24 | 1.02 | -0.65 | 0.38 | -1.48 | 0.01 | 0.1 | -0.93 | 0.5 | -0.8 | -0.97 | -0.3 | -0.49 | 0.02 | 0.17 | -0.95 | 
